Three compounds from PubChem BioAssay AID1725 (National Center for Advancing Translational Sciences (NCATS), 2009) can be followed below.

The list shows a part of the results. Inconclusive results are not listed. Values without a mark were called inactive. Active and inactive are the calls of the source. Calls come from the whole dose curve; as a rule, active = well fitted inhibition curve with a large enough effect; inconclusive = small, poorly fitted or top-dose-only effect, or effect the other way; inactive = no such curve, though single readings can be large or run the other way.

The assay in a line: Confirmation Concentration-Response Assay for Inhibitors of the ERK Signaling Pathway using a Homogeneous Screening Assay; Stimulation with EGF. The conditions noted are these: HEK293 EGF-stimulated ERK phosphorylation, AlphaScreen; series mostly up to 57.5 µM; activity change, negative = inhibition: at the top concentration. The source says:
qHTS Assay for Inhibitors of the ERK Signaling Pathway using a Homogeneous Screening Assay
NIH Chemical Genomics Center [NCGC]
NIH Molecular Libraries Screening Centers Network [MLSCN]
Assay Submitter (PI): Dr. Wei Zheng, NCGC/NIH
The Ras/extracellular-signal-regulated kinase (ERK) mitogen activated protein (MAP) kinase signaling pathway (ERK1/2 cascade) plays is a key role in transmitting signals from the cell surface to the nucleus (Nishida and Gotoh 1993; Chang and Karin, 2001). The cascade is initiated by the small G-protein Ras, which recruits Raf […], where activation occurs. Alternatively, this pathway can be activated by elevating intracellular cAMP.
Activation of the ERK pathway is essential in increased cell division and cell survival. Sustained and constitutive activation of the ERK pathway, however, has been linked to uncontrolled cell proliferation, increased cell survival, and tumor progression. Thus, the ERK has been as an attractive target for cancer chemotherapy in the past few years (Sebolt-Leopold and Herrera, 2004). Given its physiological and pathological importance, assessment of ERK phosphorylation has been broadly performed in both basic research and drug discovery. Most assays for the measurement of ERK phosphorylation use the antibody-based detection methods, such as western blot and ELISA. These assays require multiple reagent additions with cell wash steps and are not suitable for high-throughput screening.
The current cell-based ERK phosphorylation assay was performed using AlphaScreen platform. AlphaScreen is a two bead-based proximity-dependent chemical energy transfer luminescent assay platform. […]
HEK293 cells stably expressing type-1 vasopressin receptor (V1b) were maintained in DMEM medium (Invitrogen, Carlsbad, CA) at 37C under a humidified atmosphere containing 5% CO2 and 95% air. […] The ERK phosphorylation in cells was determined using an AlphaScreen assay kit provided by PerkinElmer. […] AC50 values were determined from concentration-response data modeled with the standard Hill equation. […]
(In Alpha technology, singlet oxygen from a donor bead excites a nearby acceptor bead.)
With `CN(C)c1cc2c(Nc3ccc4c(cnn4Cc4ccccc4)c3)ncnc2cn1`, the Potency is 2.82 µM (active).

As to `CN(C)c1ccc(Nc2c3c4c(cccc4n(C)c2=O)C(=O)c2ccccc2-3)cc1`, the Potency is 11.2 µM (active). Take `CCCNc1ncnc2sc(C)c(C)c12`: the “activity change, negative = inhibition” value was -8.99%.
